Reference: PubChem BioAssay AID1159580 (chemical genetic matrix, 2015)
Screen size: about 5,500 compounds; about 2,000 (36%) were called active. Roughly 18% stayed inconclusive and do not appear here. Cut-off read from the data, not from the text of the source: active = normalized growth mostly below about 0.91 (no sharp cut-off); inconclusive = no clear call, values can overlap the other calls; inactive = mostly above about 0.92. The list shows a part of the results.

Experiment: chemical genetic growth profiling, strain panel (AID 1159580);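 note: tested at 20 µM; growth read once vehicle control cultures reached saturation at 30 °C; 1 = growth at the plate median or of vehicle wells; lower values mean less growth of the strain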
Details: growth OD
[1] = S. cerevisiae deletion strains, locus YAL013W, strain DEP1, active compounds read low
[2] = S. cerevisiae deletion strains, locus YBR229C, strain ROT2, active compounds read low
[3] = S. cerevisiae deletion strains, locus YDL101C, strain DUN1, active compounds read low
[4] = S. cerevisiae deletion strains, locus YDL134C, strain PPH21, active compounds read low
[5] = S. cerevisiae deletion strains, locus YDR150W, strain NUM1, active compounds read low
[6] = S. cerevisiae deletion strains, locus YEL061C, strain CIN8, active compounds read low
[7] = S. cerevisiae deletion strains, locus YGR078C, strain PAC10, active compounds read low
[8] = S. cerevisiae deletion strains, locus YHR030C, strain SLT2, active compounds read low
[9] = S. cerevisiae deletion strains, locus YHR087W, strain rtc3, active compounds read low
[10] = S. cerevisiae deletion strains, locus YJR043C, strain POL32, active compounds read low
[11] = S. cerevisiae deletion strains, locus YJR075W, strain HOC1, active compounds read low
[12] = S. cerevisiae deletion strains, locus YLR039C, strain RIC1, active compounds read low
[13] = S. cerevisiae deletion strains, locus YLR058C, strain SHM2 (second series), active compounds read low
[14] = S. cerevisiae deletion strains, locus YLR085C, strain ARP6, active compounds read low
[15] = S. cerevisiae deletion strains, locus YLR262C, strain YPT6, active compounds read low
[16] = S. cerevisiae deletion strains, locus YML094W, strain GIM5, active compounds read low
[17] = S. cerevisiae deletion strains, locus YMR219W, strain ESC1, active compounds read low
[18] = S. cerevisiae deletion strains, locus YMR263W, strain SAP30, active compounds read low
[19] = S. cerevisiae deletion strains, locus YMR307W, strain GAS1, active compounds read low
[20] = S. cerevisiae deletion strains, locus YNL153C, strain GIM3, active compounds read low
[21] = S. cerevisiae deletion strains, locus YNL298W, strain CLA4 (second series), active compounds read low
[22] = S. cerevisiae deletion strains, locus YNL322C, strain KRE1, active compounds read low
[23] = S. cerevisiae deletion strains, locus YNR030W, strain Alg12, active compounds read low
[24] = S. cerevisiae deletion strains, locus YPL055C, strain LGE1, active compounds read low
[25] = S. cerevisiae deletion strains, locus YPL241C, strain CIN2, active compounds read low
[26] = S. cerevisiae deletion strains, locus YPR135W, strain CTF4, active compounds read low

Measured: normalized growth

CCSc1nnc(N)s1
inactive: [1] 1.02 | [2] 1.01 | [3] 1.01 | [4] 1.01 | [5] 1 | [6] 0.996 | [7] 1.01 | [8] 1.05 | [9] 1.01 | S. cerevisiae deletion strains, locus YJL187C, strain SWE1, active compounds read low 1.01 | [10] 1 | [11] 0.994 | [12] 1.01 | [13] 1.01 | [14] 0.999 | [15] 1.05 | [16] 0.995 | [17] 1.01 | [18] 1 | [19] 0.981 | S. cerevisiae deletion strains, locus YNL128W, strain TEP1, active compounds read low 1.01 | [20] 0.997 | [21] 0.995 | [22] 1.02 | [23] 1.01 | [24] 0.997 | [25] 1.01 | [26] 1.11 | S. cerevisiae strains, strain wild type, active compounds read low 1.01

N#CC(C#N)=C/C=C(/Sc1ccc(F)c(Cl)c1)c1ccc(Cl)cc1
active: [8] 0.741 | S. cerevisiae deletion strains, locus YLR113W, strain HOG1, active compounds read low 0.632
inactive: S. cerevisiae deletion strains, locus YAR019C, strain CDC15, active compounds read low 0.937 | S. cerevisiae deletion strains, locus YBL105C, strain PKC1, active compounds read low 0.948 | S. cerevisiae deletion strains, locus YBR135W, strain CKS1, active compounds read low 0.943 | S. cerevisiae deletion strains, locus YBR136W, strain MEC1, active compounds read low 0.949 | S. cerevisiae deletion strains, locus YBR160W, strain CDC28, active compounds read low 0.958 | S. cerevisiae deletion strains, locus YDL017W, strain CDC7, active compounds read low 0.961 | S. cerevisiae deletion strains, locus YDL028C, strain MPS1, active compounds read low 0.949 | [3] 0.961 | S. cerevisiae deletion strains, locus YDL108W, strain KIN28, active compounds read low 0.947 | S. cerevisiae deletion strains, locus YDL132W, strain cdc53, active compounds read low 0.942 | S. cerevisiae deletion strains, locus YDL214C, strain PRR2, active compounds read low 0.891 | S. cerevisiae deletion strains, locus YDR052C, strain DBF4, active compounds read low 0.956 | S. cerevisiae deletion strains, locus YDR054C, strain cdc34, active compounds read low 0.943 | S. cerevisiae deletion strains, locus YDR226W, strain ADK1, active compounds read low 0.964 | S. cerevisiae deletion strains, locus YDR477W, strain SNF1, active compounds read low 0.839 | S. cerevisiae deletion strains, locus YER123W, strain YCK3, active compounds read low 0.822 | S. cerevisiae deletion strains, locus YER133W, strain GLC7, active compounds read low 0.872 | S. cerevisiae deletion strains, locus YFL009W, strain cdc4, active compounds read low 0.943 | S. cerevisiae deletion strains, locus YFL029C, strain CAK1, active compounds read low 0.951 | S. cerevisiae deletion strains, locus YFR003C, strain YPI1, active compounds read low 0.951 | S. cerevisiae deletion strains, locus YFR019W, strain FAB1, active compounds read low 0.95 | S. cerevisiae deletion strains, locus YFR028C, strain CDC14, active compounds read low 0.949 | S. cerevisiae deletion strains, locus YGR040W, strain KSS1, active compounds read low 0.823 | S. cerevisiae deletion strains, locus YGR052W, strain FMP48, active compounds read low 0.81 | S. cerevisiae deletion strains, locus YGR092W, strain DBF2, active compounds read low 0.759 | S. cerevisiae deletion strains, locus YHR079C, strain IRE1, active compounds read low 0.806 | S. cerevisiae deletion strains, locus YHR082C, strain KSP1, active compounds read low 0.839 | S. cerevisiae deletion strains, locus YHR205W, strain SCH9, active compounds read low 0.608 | S. cerevisiae deletion strains, locus YIL147C, strain SLN1, active compounds read low 0.951 | S. cerevisiae deletion strains, locus YJL095W, strain BCK1, active compounds read low 0.69 | S. cerevisiae deletion strains, locus YJL128C, strain PBS2, active compounds read low 0.896 | S. cerevisiae deletion strains, locus YJL157C, strain FAR1, active compounds read low 0.892 | S. cerevisiae deletion strains, locus YJR016C, strain ILV3, active compounds read low 0.937 | S. cerevisiae deletion strains, locus YJR066W, strain TOR1 (second series), active compounds read low 0.748 | S. cerevisiae deletion strains, locus YJR066W, strain TOR1, active compounds read low 0.781 | S. cerevisiae deletion strains, locus YKL048C, strain ELM1, active compounds read low 0.932 | S. cerevisiae deletion strains, locus YKL067W, strain YNK1, active compounds read low 0.888 | S. cerevisiae deletion strains, locus YKL101W, strain HSL1, active compounds read low 0.834 | S. cerevisiae deletion strains, locus YKL193C, strain SDS22, active compounds read low 0.947 | S. cerevisiae deletion strains, locus YKL203C, strain TOR2, active compounds read low 0.87 | S. cerevisiae deletion strains, locus YLR133W, strain CKI1, active compounds read low 0.906 | S. cerevisiae deletion strains, locus YLR403W, strain SFP1, active compounds read low 0.753 | S. cerevisiae deletion strains, locus YML070W, strain DAK1, active compounds read low 0.855 | S. cerevisiae deletion strains, locus YMR001C, strain CDC5, active compounds read low 0.944 | S. cerevisiae deletion strains, locus YMR205C, strain PFK2 (second series), active compounds read low 0.89 | S. cerevisiae deletion strains, locus YMR277W, strain FCP1, active compounds read low 0.941 | S. cerevisiae deletion strains, locus YNL006W, strain LST8, active compounds read low 0.976 | S. cerevisiae deletion strains, locus YNL020C, strain ARK1, active compounds read low 0.884 | S. cerevisiae deletion strains, locus YNL161W, strain CBK1, active compounds read low 0.96 | S. cerevisiae deletion strains, locus YNL183C, strain NPR1, active compounds read low 0.749 | S. cerevisiae deletion strains, locus YNL207W, strain RIO2, active compounds read low 0.938 | S. cerevisiae deletion strains, locus YNL222W, strain SSU72, active compounds read low 0.955 | S. cerevisiae deletion strains, locus YNL307C, strain MCK1 (second series), active compounds read low 0.711 | S. cerevisiae deletion strains, locus YOL078W, strain AVO1, active compounds read low 0.94 | S. cerevisiae deletion strains, locus YOL136C, strain PFK27, active compounds read low 0.879 | S. cerevisiae deletion strains, locus YOR061W, strain CKA2, active compounds read low 0.827 | S. cerevisiae deletion strains, locus YOR119C, strain RIO1, active compounds read low 0.876 | S. cerevisiae deletion strains, locus YOR231W, strain MKK1, active compounds read low 0.781 | S. cerevisiae deletion strains, locus YOR329C, strain SCD5, active compounds read low 0.956 | S. cerevisiae deletion strains, locus YPL031C, strain PHO85, active compounds read low 0.758 | S. cerevisiae deletion strains, locus YPL153C, strain RAD53, active compounds read low 0.856 | S. cerevisiae deletion strains, locus YPL204W, strain HRR25, active compounds read low 0.856 | S. cerevisiae deletion strains, locus YPL209C, strain IPL1, active compounds read low 0.954 | S. cerevisiae deletion strains, locus YPL256C, strain CLN2, active compounds read low 0.877 | S. cerevisiae deletion strains, locus YPR025C, strain CCL1, active compounds read low 0.956 | S. cerevisiae deletion strains, locus YPR106W, strain ISR1, active compounds read low 0.957 | S. cerevisiae deletion strains, locus YPR111W, strain DBF20, active compounds read low 0.944 | S. cerevisiae deletion strains, strain NNK1, active compounds read low 0.946 | S. cerevisiae deletion strains, strain TSCII, active compounds read low 0.945

CN(C)C=Nc1nnc(Sc2ncccc2[N+](=O)[O-])s1
inactive: [1] 0.999 | [2] 1 | S. cerevisiae deletion strains, locus YCL061C, strain MRC1, active compounds read low 1.01 | [3] 1.01 | [4] 1.01 | [5] 0.987 | [6] 0.995 | [7] 1 | S. cerevisiae deletion strains, locus YGR229C, strain SMI1, active compounds read low 0.992 | [8] 1 | [9] 1.01 | [10] 0.985 | [11] 0.997 | [12] 1.03 | [13] 1 | [14] 1.06 | [15] 1.03 | [16] 1.01 | [17] 1.01 | [18] 0.995 | [19] 0.983 | [20] 0.977 | [21] 1.06 | [22] 1.02 | [23] 1.04 | S. cerevisiae deletion strains, locus YOL006C, strain TOP1, active compounds read low 1.01 | [24] 0.988 | [25] 1.02 | [26] 1.06
